Results published in the OligoGym collection.

molecular target: YIPF6; test: pooled miR-30 sensor sort-seq; sequence = guide strand; conditions: shRNA
Note: reference of the scale not given here.

Sequence | sensor-assay potency score (higher = more potent)
TTTGAGTTGAGGGTGATGGTAA | -0.386
TTGTGAGATGGATATATCTGAA | -0.839
TTACAGGTCCTGGATCAGCCAA | -1.45
TTTTAGATCACGCATGATGGTA | -0.619
TTTAGATCACGCATGATGGTAT | 0.00293
TAAACAGCTAGGGCTCTGCGGT | -0.877
TCACTATCTGCAGAGTCTCTTT | -0.696
TAGGAATGGTGATTTCTCCTTC | 0.33
TTTCACTATCTGCAGAGTCTCT | -0.747
TATCTGCAGAGTCTCTTTGCAG | -1.39
TTGAGGGTGATGGTAACTGCAC | -0.917
TCTCTTTGCAGCATTAATGCGA | -0.247

molecular target: YJEFN3; test: as above; conditions: shRNA

Sequence | sensor-assay potency score (higher = more potent)
TGTCCATCTTCTCGCACTGGGT | -1.09
ATAGGCTTCGTTAATGAGCTGC | 0.277
TTAATGAGCTGCACCTCAGTGG | 0.0127
TTGAGCGTGGCCAGCGCGCGGG | -0.949
AATCGCTGCCGGTCTCTGCGTC | -0.877
ATGGACAGCAGCTTGAGCGTGG | 0.0409
TCATCGGGCACGAACCTGCCGG | -1.06
ATGACCGCACAGCTCCACGAGC | -1.82
TTCGTTAATGAGCTGCACCTCA | -0.35
ATGTCCATCTTCTCGCACTGGG | -1.01
TCCATCTTCTCGCACTGGGTGG | -1.52
TAGCATGACCGCACAGCTCCAC | -0.593

molecular target: YPEL3; test: as above; conditions: shRNA

Sequence | sensor-assay potency score (higher = more potent)
TTTGAAATCCGCACCATGGCGG | -0.368
TTGTACTTCTGGCTGCTCTCAA | 0.24
TTGAGTTCAATGATGTACTTCC | 0.797
TTCAATGATGTACTTCCCCTCT | -0.135
TTCTCGCAGTGGATGTCGGCGA | -0.367
TTATGTACAAACGCTACAGAAC | -1.18
TTGGAGATGAGGTCGTCGTGGT | 0.122
ATATACAGGAGCTAGATCCGTC | 0.357
ACAATCATCCAAGTAGGCCTGA | 0.225
TCTTGCAGTTCTCGCAGTGGAT | -1.02
TTCCCCTCTTTGTACTTCTGGC | -0.928
TATACCTCCGGTGACAATCATC | -1.49
